Bioassay records as filed in PubChem BioAssay.
The list is not random: actives were taken first. Their share in the collection is about 1.6%.
KCNQ2 enhance: enhances the rat KCNQ2 potassium channel | O88943 | CHO-K1 KCNQ2, FluxOR thallium flux fluorescence; active compounds read high | AID 2239 | B-score at 10 µM | actives 0.54% (n = 310,000);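 active means fluorescence ratio B-score at least 3 SD of library B-scores, with initial fluorescence B-score within 3 of them, cut at about 5.3 in these data; same plate scores as AID 2156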;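 further: B-score of peak minus minimum over baseline fluorescence ratio after K+ and Tl+ stimulus; positive B-score means potentiation of KCNQ2 with more thallium influx and brighter signal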
KCNQ2 block: blocks the rat KCNQ2 potassium channel; O88943; CHO-K1 KCNQ2, FluxOR thallium flux, 20 min; active compounds read low; B-score at 10 µM; actives 1.1% (n = 310,000); AID 2156;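 active means fluorescence ratio B-score at most minus 3 library SDs, with starting brightness B-score within 2 library SDs, cut at about -5.5 in these data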
Kir21 conf inh: confirmation of mouse Kir2.1 potassium channel inhibitors; shares compounds with KCNQ2 enhance; Kir2.1-expressing cells, FluxOR thallium flux fluorescence; active compounds read low; Tl flux remaining, % of negative control (active compounds read low), % at 10 µM; actives 41% (n = 2,300); AID 2032;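 active means Primary-screen hit whose thallium flux fell at least 3 control SD below untreated wells in both duplicates, with normal baseline fluorescence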;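 further: 0% = blank wells without stimulus and 100% = stimulated no-compound controls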
HEK293 ctr: parental HEK293 activity in Kir2.1 inhibitor counter-screen; AID 2105; parental HEK293 cells, FluxOR thallium flux fluorescence; 0% = unstimulated blank wells; shares compounds with KCNQ2 enhance; actives 19% (n = 2,300); FluxOR signal as % of negative control (100 = no effect), % at 10 µM;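 active means dye signal at least 3 control SD above or below untreated wells in both duplicates, raw fluorescence within 3, either direction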;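 further: percent is based on the flux ratio of peak minus minimum fluorescence over baseline F0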
CHO-K1 ctr: parental CHO-K1 activity in KCNQ2 potentiator counter-screen. AID 2282. actives 43% (n = 1,200). parental CHO-K1 cells, FluxOR thallium flux fluorescence; zero = vehicle mean+3SD, 100% = vehicle-minus-blank window. activity increase over 3SD of controls, % at 10 µM. shares compounds with KCNQ2 enhance;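 active means signal rise of at least 3 SD above the untreated control mean, in both duplicate wells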;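 further: counter screen of KCNQ2 potentiator hits so any rise reflects channel-independent effects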
KCNQ1 pot spec: tests whether KCNQ2 potentiators also act on human KCNQ1. shares compounds with KCNQ2 enhance. CHO KCNQ1 stable, FluxOR thallium flux fluorescence; beyond 3SD, as % of vehicle-control signal. activation over 3SD threshold, % at 10 µM. actives 28% (n = 1,200);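 active means fluorescence ratio rise of at least 3 SD of vehicle wells above their mean, in both replicate wells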;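 further: 0% = vehicle mean plus 3 SD and 100% = vehicle minus unstimulated blank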
Target sequence (P51787 whole entry, looked up): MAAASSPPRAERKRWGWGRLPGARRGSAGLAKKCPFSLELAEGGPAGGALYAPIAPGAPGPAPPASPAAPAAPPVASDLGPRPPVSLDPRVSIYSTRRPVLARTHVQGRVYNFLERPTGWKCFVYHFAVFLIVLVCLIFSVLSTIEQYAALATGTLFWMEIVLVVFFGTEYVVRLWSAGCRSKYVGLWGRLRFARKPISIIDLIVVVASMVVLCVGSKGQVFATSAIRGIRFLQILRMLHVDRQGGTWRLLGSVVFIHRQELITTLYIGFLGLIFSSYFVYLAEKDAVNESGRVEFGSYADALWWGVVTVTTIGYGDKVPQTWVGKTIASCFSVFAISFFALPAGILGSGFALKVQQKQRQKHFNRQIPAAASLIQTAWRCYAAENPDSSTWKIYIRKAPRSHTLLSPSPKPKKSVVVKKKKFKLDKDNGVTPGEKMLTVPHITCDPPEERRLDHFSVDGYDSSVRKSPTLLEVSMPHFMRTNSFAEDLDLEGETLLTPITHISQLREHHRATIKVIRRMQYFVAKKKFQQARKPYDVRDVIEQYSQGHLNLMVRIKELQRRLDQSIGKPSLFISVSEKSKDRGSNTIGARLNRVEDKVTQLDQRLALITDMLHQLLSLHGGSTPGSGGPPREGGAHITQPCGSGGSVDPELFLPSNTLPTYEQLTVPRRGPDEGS
KCNQ2 pot conf: confirmation of rat KCNQ2 potassium channel potentiators. CHO-KCNQ2 cells, FluxOR thallium flux fluorescence. shares compounds with KCNQ2 enhance. actives 68% (n = 1,200). potentiation, less the hit threshold, % at 10 µM;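 active means fluorescence ratio rising 3 SD or more over the vehicle control mean in both replicates, plus primary screen hit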;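 further: peak minus minimum thallium fluorescence divided by baseline after K/Tl stimulus; 0% = vehicle mean plus 3 SD and 100% = vehicle minus unstimulated blank difference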
Kir21 spec: selectivity of KCNQ2 potentiators: effect on mouse Kir2.1; actives 2% (n = 1,200); shares compounds with KCNQ2 enhance; activity over 3SD threshold, % at 10 µM; AID 2345; HEK293 Kir2.1, FluxOR thallium flux fluorescence;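 active means fluorescence ratio rise of at least 3 SD above the vehicle-control mean, seen in both replicates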;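 further: 0% = vehicle mean plus 3 SD and 100% = vehicle minus no-stimulus blank window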
KCNQ2 W236L pot: potentiates the retigabine-insensitive rat KCNQ2 W236L mutant channel | CHO KCNQ2-W236L, automated patch clamp current | current increase over 3SD of negative controls (%), active compounds read high, % at 25 µM | shares compounds with KCNQ2 enhance | actives 10% (n = 940);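 active means current increase at least 3 SD of the untreated controls above them in both duplicate recordings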
* marks the source's active call; other numbers are inactive results; i = inactive; x = no result shown.

SMILES | KCNQ2 enhance | KCNQ2 block | Kir21 conf inh | HEK293 ctr | others
CCNc1nc2c(c(=O)n(C)c(=O)n2C)n1CCCc1ccccc1 | 1.4 | i | x | x
COc1ccc(CN2CCCC(C(=O)c3ccc4c(c3)OCO4)C2)c(F)c1 (stereo not given) | x | i | 56%* | i
O=C(NN1C(=O)C2C3C=CC(C3)C2C1=O)c1ccncc1 (stereo not given) | 0.29 | i | x | x
COc1ccc(-n2c(COc3ccc4ccccc4c3)nnc2SCC(=O)NCc2ccco2)cc1 | 1.1 | i | x | x
COc1ccc(NC(=O)NCC(C)CSc2ccc(C)cc2)c(OC)c1 (stereo not given) | x | i | x | x
O=[N+]([O-])c1cccc(-c2csc(Nc3ccccc3)n2)c1 | 0.15 | i | i | i
COc1ccc(C2CC(c3ccccc3)Nc3nc(NC(=O)c4cccs4)nn32)cc1 (stereo not given) | 0.27 | i | x | x
c1ccc2oc(-c3ccc(Nc4nc(N5CCCC5)nc(N5CCOCC5)n4)cc3)nc2c1 | 3 | i | x | x
COc1ccc(NC2=Nc3cccc4cccc2c34)cc1 | 1.1 | i | x | x
CC(C)[C@H](NC(=O)N1c2ccccc2NC(=O)[C@@H]1C(C)C)C(=O)N1CCC[C@H]1C(=O)O | 0.11 | i | x | x
c1ccc(CN2CCC(=NNc3nc4ccccc4[nH]3)CC2)cc1 | 0.87 | i | x | x
COc1ccccc1CC(=O)N1CCCc2cc(C)ccc21 | x | i | i | i
Fc1cccc2sc(Nc3nnc(-c4ccco4)o3)nc12 | 16* | i | i | 310%* | CHO-K1 ctr=130*;KCNQ1 pot spec=-2;KCNQ2 pot conf=45*;Kir21 spec=-35;KCNQ2 W236L pot=i
CNCCC1Sc2ccccc2Oc2ccccc21 (stereo not given) | 0.93 | i | 42%* | i
c1ccc(CNCCC(Cc2ccccc2)c2ccco2)cc1 (stereo not given) | x | i | 17%* | 74%*
CCC1=C2CC[C@H]3C(=O)N(CC(=O)OC)C(=O)[C@H]3[C@H]2[C@@]2(C)C(=NCC(=O)OC)OC(=O)N2C1=O | 0.05 | i | x | x
CN(C)CCCOc1ccc(C(C)(C)c2ccccc2)cc1 | x | i | 36%* | i
COc1ccc(C)cc1S(=O)(=O)NC(C)c1cnn(-c2ccccn2)c1C (stereo not given) | x | i | x | x
CCOc1cc(N2CCOCC2)c(OCC)cc1NC(=O)Cc1cccc(OC)c1 | 10* | i | i | i | CHO-K1 ctr=36*;KCNQ1 pot spec=14*;KCNQ2 pot conf=72*;Kir21 spec=-50;KCNQ2 W236L pot=i
COc1cccc2cc(CC(=O)c3ccccc3)c(=O)oc12 | x | i | x | x
Cc1sc2ncnc(SCC(=O)c3cccs3)c2c1C | 6.9* | i | i | i | CHO-K1 ctr=-17;KCNQ1 pot spec=-5;KCNQ2 pot conf=-9;Kir21 spec=-31;KCNQ2 W236L pot=i
O=C(c1ccco1)N1CCCC(c2nc3c(nnn3Cc3c(Cl)cccc3Cl)c(=O)[nH]2)C1 (stereo not given) | x | i | x | x
CC(C)(C)OC(=O)N1CCC[C@H]1c1nnc(SCc2cccc(Cl)c2)o1 | x | i | 54%* | i
COc1ccccc1CNC(=O)c1ccc(N2CCOCC2)c([N+](=O)[O-])c1 | 0.99 | i | x | x
O=C(Cn1c2c(c(-c3ccccc3)cc1=O)CCCC2)N1CCCCCC1 | 8.4* | i | i | i | CHO-K1 ctr=34*;KCNQ1 pot spec=19*;KCNQ2 pot conf=12*;Kir21 spec=-32;KCNQ2 W236L pot=i
SMILES | KCNQ2 enhance | KCNQ2 block | Kir21 conf inh | HEK293 ctr | others
O=C1c2ccsc2SCCN1Cc1c(F)cccc1Cl | x | i | x | x
COc1ccc(C(=O)Nn2c(SCC(=O)c3ccccc3)nc3ccccc3c2=O)cc1 | x | i | x | x
COc1ccc(/C=C(\NC(=O)c2ccc([N+](=O)[O-])cc2)C(=O)NCCCn2ccnc2)cc1 | x | i | x | x
CC(C)Cc1csc(NC(=O)c2ccccc2Cl)c1C(=O)O | x | i | x | x
Cc1ccc(C(=O)NCc2ccncc2)cc1S(=O)(=O)Nc1cccc(C)c1C | x | i | x | x
CCN(CC)CCn1c(=N)n(CC(O)COc2cccc(C)c2)c2ccccc21 (stereo not given) | x | i | 56%* | i
N#Cc1ccc(C(=O)NNC(=O)c2ccncc2)cc1 | x | i | x | x
Cc1cccc(C(=O)OCCN2CCOCC2)c1 | 0.73 | i | x | x
Cc1csc(NC(=O)c2cc3c(s2)CCCC3)n1 | 7.3* | i | i | i | CHO-K1 ctr=96*;KCNQ1 pot spec=-18;KCNQ2 pot conf=-2;Kir21 spec=-29;KCNQ2 W236L pot=i
O=C(O)/C=C/C(=O)N1CCN(c2cccc(Cl)c2)CC1 | 0.11 | i | i | i
CC(=O)N(CCC(Cc1ccccc1)c1ccco1)Cc1ccco1 (stereo not given) | -6 | -6* | 38%* | i
O=C(O)c1cc(-c2cccs2)nn1-c1cccc(Cl)c1 | 8.9* | i | i | i | CHO-K1 ctr=16*;KCNQ1 pot spec=28*;KCNQ2 pot conf=-7;Kir21 spec=-12;KCNQ2 W236L pot=i
Cc1csc(=O)n1CC(=O)OCC(=O)Nc1cc(Cl)ccc1[N+](=O)[O-] | 0.51 | i | x | x
O=c1cc(-c2ccccc2)c2c(O)cc(O)cc2o1 | 1.4 | i | x | x
CCn1nc(NC(=O)C(C)(C)C)c2cc3cccc(C)c3nc21 | 8.5* | i | i | i | CHO-K1 ctr=20*;KCNQ1 pot spec=3.4*;KCNQ2 pot conf=-81;Kir21 spec=-31;KCNQ2 W236L pot=i
Cc1onc(-c2ccccc2)c1CNS(=O)(=O)c1cccc(Br)c1 | 0.46 | i | 52%* | i
O=Nc1c(O)n(Cc2ccc(Cl)cc2)c2ccccc12 | x | i | x | x
CCCN1CCC2(CC1)NC(C(=O)O)Cc1c2[nH]c2ccccc12 (stereo not given) | x | i | x | x
CCN(CC)C(=O)Oc1ccc2ccccc2c1Br | x | i | x | x
CCCN(CC(=O)Nc1ccccc1OC)C(=O)c1ccc(S(=O)(=O)Nc2ccccc2)cc1 | 0.52 | i | x | x
Cc1cc(C)nc(NC(=O)C2c3ccccc3Oc3ccccc32)n1 | 2.1 | i | x | x
CN(Cc1c(C(=O)N(C)Cc2ccccc2)nc2ccccn12)CC1Cc2ccccc2O1 (stereo not given) | x | i | x | x
CCOCCCNC(C(=O)Nc1ccc(OC)c(Cl)c1)c1ccccc1 (stereo not given) | x | i | x | x
CSCc1ccc(C(=O)N2CCCC(Nc3ccc(F)cc3)C2)o1 (stereo not given) | x | i | 50%* | i
Cc1cccc(N2CCN(C(=O)CSc3nc4ccccc4nc3N3CC(C)OC(C)C3)CC2)c1C (stereo not given) | x | i | x | x
CCN1C(C(=O)Nc2cc(C)on2)=C(O)c2ccccc2S1(=O)=O | 1.7 | i | x | x
CCCCn1c(N)c(N(CCOC)C(=O)c2ccc(N3CCCC3)c([N+](=O)[O-])c2)c(=O)[nH]c1=O | x | i | x | x
